Compound activity from PubChem.
In the library only some 1.8% were active in any assay of this set; here they are far more common.
KLF5 inh: kruppel-like factor 5 inhibition. DLD-1 KLF5 promoter-luciferase reporter, luminescence. 290,000 compounds, 0.23% hits. inhibition, % at 5 µM;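 active = inhibition above a per-plate limit of that plate's mean compound inhibition plus 3 SD, cut at about 60% in these data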;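 also: 0% = DMSO wells and 100% = LY294002 at 200 µM; higher means less KLF5 promoter-driven luciferase light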
BaF3 tox: reduces parental Ba/F3 cell viability, JAK2V617F counter-screen; CellTiter-Glo ATP luminescence; inhibition, % at 5.6 µM; 220,000 compounds, 1.1% hits; AID 1486;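 active = inhibition above a per-campaign cutoff, the mean inhibition of all tested compounds plus 3 SD, cut at about 27% in these data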;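 also: 0% = DMSO wells and 100% = JAK Inhibitor I control wells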
Ba/F3 V617F tox: reduce viability of Ba/F3 cells dependent on JAK2V617F; AID 1446; inhibition, % at 5.6 µM; Ba/F3 EpoR-JAK2V617F viability, ATP luminescence; 220,000 compounds, 1.1% hits;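 active = inhibition above the campaign mean plus 3 SD over all tested compounds, cut at about 24% in these data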;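 also: cytokine-independent growth of Ba/F3 cells driven by EpoR plus mutant JAK2; 0% = DMSO-treated cells and 100% = JAK inhibitor I control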
IEC-6 tox-1: IEC-6 cytotoxicity, counter-screen for KLF5 inhibitors. luminescence viability. inhibition, % at 5 µM. 290,000 compounds, 0.78% hits. AID 1825;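 also: 0% = plate median of test compound wells and 100% = cytotoxic reference compound wells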
APP 5UTR inh: APP translation inhibition; SH-SY5Y APP 5'UTR-luciferase reporter, luminescence; inhibition, % at 2 µM; 190,000 compounds, 0.82% hits; AID 1285;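 active = inhibition above a set limit, derived from the sample mean plus 3 SD, cut at about 45% in these data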
KLF5 confirm: KLF5 inhibition, confirmation assay | AID 1834 | 610 compounds, 79% hits | inhibition, % at 4 µM | shares compounds with KLF5 inh | DLD-1 KLF5 promoter firefly luciferase reporter, luminescence;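 active = inhibition above a set limit taken from the earlier primary screen, cut at about 63% in these data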;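 also: 0% = DMSO wells and 100% = LY294002 at 200 µM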
IEC-6 tox-2: counter-screen for KLF5 inhibitors: cytotoxicity in rat IEC-6 cells. shares compounds with KLF5 inh. inhibition, % at 4 µM. 610 compounds, 56% hits. IEC-6 rat intestinal cells, viability luminescence; in the data active = inhibition above about 23%;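 also: cells exposed to compounds for 48 hours before viability read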
IEC-6 cytotox cf: IEC-6 cytotoxicity, confirmation assay; AID 1907; IEC-6 rat intestinal epithelial viability, luminescence; shares compounds with IEC-6 tox-1; 1,900 compounds, 63% hits; inhibition, % at 5 µM;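 also: 0% = vehicle and 100% = reference cytotoxic drug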
* = called active by the depositor; x = no result given. Rule as the data show it, unless noted: active = inhibition above about 22%; inactive = the rest.

SMILES | KLF5 inh | BaF3 tox | Ba/F3 V617F tox | IEC-6 tox-1 | APP 5UTR inh | KLF5 confirm | IEC-6 tox-2 | IEC-6 cytotox cf
CCc1ccc(NC(=O)c2nc(S(=O)(=O)Cc3ccccc3)ncc2Cl)cc1 | 14.8 | x | x | 88.0* | x | x | x | 6.8
Cc1cccc(C)c1OCCNC(=O)C(=O)NCc1ccco1 | 65.3* | 80.5* | 76.8* | 77.1* | 84.8* | 82.6* | 61.3* | 59.0*
CCn1c(O)c(N=NC(=O)CNC(=O)Cc2ccccc2)c2ccccc21 | 2.8 | x | x | 1.8 | x | x | x | x
Cc1ccccc1C(=O)Nc1ccnn1C1CCN(C2CCSCC2)CC1 | -24.8 | x | x | -3.4 | x | x | x | x
COc1ccc(C(=O)/C=C2\Sc3ccccc3N2C)cc1 | -141.9 | 4.4 | 2.4 | -2.3 | -195.2 | x | x | x
Nc1ncnc2c1ncn2[C@H]1C[C@H](O)[C@@H](CO)O1 | -25.9 | 9.4 | 0.7 | 4.9 | -4.1 | x | x | x
Cc1ccnc(NC(=O)c2ccccc2NC(=O)c2ccc(Cl)cc2Cl)c1 | 67.2* | x | x | 77.6* | x | 69.2* | 49.5* | 59.5*
Cc1ccc(S(=O)(=O)Oc2ccccc2/C=N/NC(N)=S)cc1 | 65.2* | 71.5* | 81.7* | 58.2* | 91.0* | 73.0* | 57.1* | -1.1
Cc1ccc(/C=N/NC(=O)c2cccnc2)o1 | -36.4 | 2.5 | -0.5 | 3.3 | 10.8 | x | x | x
CC(C)C(=O)NC(c1cccc([N+](=O)[O-])c1)c1c(O)ccc2ccccc12 (stereo unspecified) | -23.1 | 0.2 | -4.6 | -0.5 | -18.5 | x | x | x
COc1ccc2c(c1)C(C)=CC(C)(C)N2S(=O)(=O)c1ccc(C)cc1 | 87.3* | 74.3* | 70.5* | 80.6* | 84.3* | 87.5* | 55.3* | 53.2*
Cc1ccc(/C=N/NC(=O)c2c(-c3ccccc3)noc2C)c(O)c1 | 66.5* | x | x | 25.9* | x | 63.1* | 23.1* | 18.5
CCCCOc1ccc(NC(=O)Nc2nnc(C)s2)cc1 | -7.6 | -4.2 | -1.9 | 10.4 | x | x | x | x
COc1cc(-c2noc(C)c2/C=C/c2ccc(OC(C)=O)cc2)cc(OC)c1OC | 71.1* | x | x | 91.1* | x | 83.5* | 62.8* | 60.3*
CC(=O)NC(c1ccc(Cl)cc1Cl)c1ccc2cccnc2c1O (stereo unspecified) | 59.5 | x | x | 48.7* | x | x | x | 73.5*
Oc1ccc(N=Nc2ccccc2C(F)(F)F)c2cccnc12 | 62.5* | x | x | 44.6* | x | 85.8* | 7.6 | 13.7
COc1ccc(Cn2c(O)c(C=Nc3ccccc3C(=O)O)c3ccccc3c2=O)cc1 | -44.7 | -1.9 | 3.8 | 2.4 | x | x | x | x
O=C(c1cccnc1)N1CCN(C/C=C/c2ccccc2)CC1 | -18.0 | 5.6 | 0.4 | 2.8 | -9.1 | x | x | x
Cn1nccc1C(=O)NC1CCCc2c1cnn2-c1ccc(C(C)(C)C)cc1 (stereo unspecified) | -6.0 | x | x | 22.8* | x | x | x | 21.2
CCN1C/C(=N\S(=O)(=O)/N=C2\CN(CC)C(=O)N2CC)N(CC)C1=O | -1.6 | -1.3 | -0.8 | 1.8 | x | x | x | x
O=S(=O)(Nc1cc(Sc2ncn[nH]2)c(O)c2ccccc12)c1ccccc1 | 68.0* | 99.4* | 95.1* | 85.1* | 75.8* | -12.8 | 5.7 | -4.3
CC(C)C(=O)NC(c1cccs1)c1cc([N+](=O)[O-])c2cccnc2c1O (stereo unspecified) | -16.6 | 7.8 | 2.9 | -1.7 | -3.2 | x | x | x
CCCCN1/C(=C/c2cccc[n+]2C)Sc2cc(NC(C)=O)ccc21 | -25.5 | x | x | -4.0 | x | x | x | x
CCOc1ccccc1C1CC(=O)Nc2cc3c(cc21)OCO3 (stereo unspecified) | 74.5* | 74.6* | 78.9* | 83.0* | 90.3* | 90.9* | 65.4* | 56.6*
Cc1cccc(N(C)S(=O)(=O)c2ccc(-c3cc(C)no3)s2)c1 | 74.5* | x | x | 77.5* | x | 74.3* | 55.1* | 53.4*
SMILES | KLF5 inh | BaF3 tox | Ba/F3 V617F tox | IEC-6 tox-1 | APP 5UTR inh | KLF5 confirm | IEC-6 tox-2 | IEC-6 cytotox cf
CCn1c2ccccc2c2cc(Nc3cc(C)nc4ncnn34)ccc21 | 75.5* | 85.8* | 83.8* | 93.6* | 95.9* | 81.8* | 71.6* | 72.0*
Cn1nc(-c2ccc(Cl)cc2)nc2c(=O)n(C)c(=O)nc1-2 | 90.5* | 85.4* | 94.9* | 97.5* | -13.2 | 113.3* | 63.2* | 77.5*
CCN(C(=O)CC(C)C)c1nnc(Cn2nnc3ccccc32)s1 | -17.5 | 11.3 | -3.2 | -3.6 | 4.1 | x | x | x
CCCCCCn1c(Br)nc2c1c(=O)n(C)c(=O)n2C | -31.6 | 3.4 | -1.8 | -1.6 | -23.7 | x | x | x
COc1ccc2cc(C(=O)N/N=C/c3sc4ccccc4c3O)ccc2c1 | -4.7 | 3.5 | 1.4 | -4.1 | 4.8 | x | x | x
CCOc1cc(N2CCOCC2)c(OCC)cc1NC(=O)CCS(=O)(=O)c1ccc(Cl)cc1 | -7.5 | 1.1 | -2.0 | -0.5 | 2.0 | x | x | x
Oc1c(C(Nc2nccs2)c2ccc(C(F)(F)F)cc2)ccc2cccnc12 (stereo unspecified) | 62.0* | 53.5* | 59.6* | 43.8* | 65.8* | 83.7* | 57.4* | 62.0*
COc1ccc(OCC(=O)Nc2ccccc2N2CCCCC2)cc1 | 56.2 | x | x | 70.5* | x | x | x | 41.9*
O=C(Nc1cc(-c2nc3ncccc3o2)ccc1Cl)c1ccc([N+](=O)[O-])o1 | -27.4 | x | x | 93.2* | x | x | x | 30.5*
Cc1cccc(N2C(=O)C3C4CC(=O)C(c5ccccc54)C3C2=O)c1C (stereo unspecified) | -33.2 | 0.1 | -4.3 | 2.3 | 1.5 | x | x | x
Cc1cccc(NNC(=O)C(=O)NNc2cccc(C)c2)c1 | 34.3 | -0.8 | -1.0 | 33.9* | x | x | x | -14.2
CCC1=Nc2cc(C(=O)NCc3ccco3)ccc2Sc2ccc(C)cc21 | 74.9* | 84.3* | 85.9* | 81.0* | 94.3* | 88.1* | 67.2* | 65.4*
Cc1ccc(Nc2nc(-c3c(C)nc4ccccn34)cs2)cc1 | 87.2* | 92.2* | 93.7* | 93.8* | 96.3* | 87.0* | 79.0* | 78.5*
COCCNC(=O)CN1N=C(c2ccc(C)cc2)CCC1=O | -6.8 | x | x | -5.5 | x | x | x | x
C#CCOc1ccc(C2C3=C(COC3=O)Nc3cc4c(cc32)OCO4)cc1OC (stereo unspecified) | 78.9* | 95.1* | 94.0* | 94.9* | 94.6* | 88.1* | 82.7* | 84.4*
COc1ccc(F)cc1C(=O)C1CCCN(Cc2ccc(Sc3nncn3C)o2)C1 (stereo unspecified) | -23.9 | 6.3 | -3.5 | 2.7 | 11.0 | x | x | x
CC1CCN(Cc2c(C(=O)N/N=C/c3cc(Br)ccc3O)nnn2-c2nonc2N)CC1 | 70.3* | x | x | 57.0* | x | 84.2* | 42.4* | 61.8*
CC(=O)Nc1ccc(NC(=O)c2cc(C)nn2-c2ccccc2)cc1 | -22.9 | 6.4 | 0.8 | -1.9 | 9.5 | x | x | x
NS(=O)(=O)c1ccc(CNC(=O)c2cc(=O)c3cc(Cl)ccc3o2)cc1 | -38.3 | x | x | 101.2* | x | x | x | -13.7
